Screening data: PubChem, several laboratories
Rows were chosen to be rich in hits. Some 0.97% of all compounds tested hit in one or more screens of this group.
LAP4 TOR yeast: modulators of LAP4-GFP expression in yeast, primary screen, S. cerevisiae, multiplex flow cytometry, MLPCN library | GFP response vs DMSO, % at 10 µM | 320,000 tested, 0.34% active | 3 h; median GFP as percent of DMSO wells;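 active = GFP response vs DMSO above a set limit, about the screen mean plus 3 SD, cut at about 150% in these data; inconclusive = under 70 cell events counted for the yeast strain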
CIT2-GFP yeast: modulators of CIT2-GFP expression in yeast, primary screen, S. cerevisiae, GFP fusion, multiplex flow cytometry, MLPCN library | GFP response vs DMSO, % at 10 µM | AID 2029, 2009 | S. cerevisiae CIT2-GFP strain, 3 h; 100 means same as DMSO wells | 320,000 tested, 0.065% active;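 active = GFP response relative to DMSO above a set limit, near the screen mean plus 3 SD, cut at about 150% in these data; inconclusive = Fewer than 70 cells measured for a yeast strain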;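 also: ratio of well median GFP fluorescence to mean of DMSO wells on the plate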
AGP1 TOR yeast: modulators of AGP1-GFP expression in yeast TOR pathway, primary screen, cell-based, multiplex flow cytometry, S. cerevisiae, MLPCN library; GFP response vs DMSO, % at 10 µM; 320,000 tested, 0.02% active; 3 h; GFP as percent of DMSO wells;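 active = GFP response relative to DMSO above a set limit, near screen average plus 3 SD, cut at about 150% in these data; inconclusive = fewer than 70 cells counted for the yeast strain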;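 also: median GFP channel fluorescence of the gated AGP1 strain per well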
RPL19A TOR yeast: RPL19A-GFP expression modulators in yeast, primary screen, cell-based, S. cerevisiae, multiplex flow cytometry, MLPCN; 330,000 tested, 0.3% active; percent response vs DMSO, % at 10 µM; AID 2025, 2009; S. cerevisiae RPL19A-GFP strain, 3 h; stronger effect = lower value;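 active = percent response vs DMSO below 50%; inconclusive = fewer than 70 events counted for the yeast strain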;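 also: median channel GFP fluorescence of the barcoded RPL19A-GFP strain; ratio of sample median GFP to plate DMSO average so 100% = DMSO; lower means less RPL19A-GFP as with rapamycin TOR inhibition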
MEP2-GFP yeast: modulators of MEP2-GFP levels in yeast, primary screen, S. cerevisiae, multiplex flow cytometry, MLPCN library; S. cerevisiae MEP2-GFP strain, 3 h; 100% = DMSO control level; GFP response vs DMSO, % at 10 µM; 330,000 tested, 0.51% active; AID 2016, 2009;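 active = GFP response versus DMSO above a set limit, roughly screen mean plus 3 SD, cut at about 180% in these data; inconclusive = fewer than 70 cells counted for a yeast strain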;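 also: median GFP fluorescence of the barcode-gated MEP2-GFP cells per well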
GASC-1 inh: inhibitors of GASC-1 histone demethylase, primary screen, biochemical, fluorescence, DELFIA europium; Lysine-specific demethylase 4C (Homo sapiens), Q9H3R0; GST-JMJD2C(1-420) H3K9me3 demethylation; inhibition, % at 2.35 µM; 330,000 tested, 0.069% active;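 active = more than half of a compound's replicate wells show inhibition beyond 50%, single wells judged on their own value; inconclusive = some, but no more than half, of replicates pass 50% inhibition; inactive = no replicate passes 50% inhibition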;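 also: signal counts dimethyl H3K9 product captured on neutravidin plate; 0% = median of DMSO wells and 100% = 0.3 times that DMSO median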
Target sequence (Q9H3R0 1-420 limits assumed): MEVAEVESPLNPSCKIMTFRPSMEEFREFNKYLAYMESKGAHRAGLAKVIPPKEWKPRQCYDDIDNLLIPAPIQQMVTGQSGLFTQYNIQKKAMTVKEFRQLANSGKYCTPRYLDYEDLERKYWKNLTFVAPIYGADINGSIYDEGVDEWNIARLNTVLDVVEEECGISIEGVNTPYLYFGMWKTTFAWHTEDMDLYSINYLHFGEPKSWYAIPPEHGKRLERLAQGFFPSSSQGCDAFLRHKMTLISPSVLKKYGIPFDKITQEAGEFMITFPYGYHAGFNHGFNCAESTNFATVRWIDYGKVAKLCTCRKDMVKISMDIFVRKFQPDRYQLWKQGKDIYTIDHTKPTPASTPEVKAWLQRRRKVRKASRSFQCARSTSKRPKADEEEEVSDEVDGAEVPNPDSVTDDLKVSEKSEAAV
* marks the source's active call; other numbers are inactive results; u = inconclusive; x = no result given; [ ] = dose if it differs, or a comment.

SMILES	LAP4 TOR yeast	CIT2-GFP yeast	AGP1 TOR yeast	RPL19A TOR yeast	MEP2-GFP yeast	GASC-1 inh
CN1CCN(c2ccc(-c3cccc(NC(=O)COc4ccc(Cl)cc4Cl)c3)nn2)CC1	114.5	91.8	102.8	94.7	91.1	6.8
O=c1/c(=C\c2cccnc2)sc2nc3ccccc3n12	x	x	x	x	x	22.8
COc1ccc(NC(=S)NCc2ccc(S(N)(=O)=O)cc2)cc1OC	80.3	x	84.2	85.8	90.5	56.2*
CCc1cccc(NC(=O)COc2ccccc2)c1	95.0	u	u	20.9*[may fluoresce violet]	251.8*[may fluoresce violet]	-8.6
Nc1[nH]c(=O)ncc1F	260.7*[may fluoresce red]	62.9	65.9	u	89.3	-2.0
CC12CCC(C(=O)N3CCCc4ccccc43)(CC1=O)C2(C)C (centres undefined)	106.4	92.0	100.0	98.7	103.8	5.8
CCCNC(=O)c1ccc2nc(-c3ccccc3)c(-c3ccccc3)nc2c1	101.1	97.3	99.6	104.6	105.8	6.5
CCN(CC)Cc1c(C(=O)N/N=C/c2ccccn2)nnn1-c1nonc1N	89.8	u	19.1	54.6	295.2*[may fluoresce violet]	24.9
OCc1ccccc1SSc1ccccc1CO	192.2*	101.5	95.7	89.4	89.5	19.3
Cc1ccc(SCCCn2cncn2)cc1	86.5	u	20.8	45.4*[may fluoresce violet]	319.8*[may fluoresce violet]	-2.6
Cc1cc(OC2CCCCC2)nc(NCc2ccccc2)n1	108.7	99.6	100.3	99.9	103.7	8.1
Cc1nn(-c2ccc(Cl)cc2)c2[nH]c(CCl)cc(=O)c12	91.1	96.9	90.0	101.2	113.0	-10.6
CC(=O)c1sc(NS(=O)(=O)c2ccc(C)cc2)nc1C	101.4	87.1	92.9	92.1	94.1	-21.8
CC(C(=O)Nc1ncc([N+](=O)[O-])s1)N1C(=O)c2ccccc2S1(=O)=O (centres undefined)	99.4	89.6	106.4	90.4	91.0	38.3
COc1ccc2c(c1)OC[C@H]1[C@H]2N2C(=O)CNC(=O)[C@@]2(C)[C@H]1c1ccccc1	x	x	x	x	x	59.2*
CC(NCCS(=O)(=O)c1ccc(Cl)cc1)c1cccc(Cl)c1 (centres undefined)	94.1	95.6	50.8	67.1	208.5*	1.2
CCN1C(=O)[C@H]2[C@@H](c3ccc(OC)cc3)N3C(=O)CN(CCOC)C(=O)[C@@]3(Cc3ccccc3)[C@H]2C1=O	125.7	105.8	92.6	99.3	91.7	7.2
COc1ccccc1OCC(=O)Sc1ccc(C)cc1	158.9*	93.1	98.0	92.6	97.1	4.3
N#CC1(NC(=O)CN2C(=O)c3ccc([N+](=O)[O-])cc3C2=O)CCCCC1	115.5	103.9	118.9	103.8	106.9	-6.8
N#Cc1ccc(C(=O)CSc2n[nH]c(=O)n2Cc2ccco2)cc1	104.1	96.2	108.4	95.7	99.5	-27.4
CC(=O)NC(NC(C)=O)c1ccc(N(C)C)cc1	105.1	u	26.4	39.4*[may fluoresce violet]	218.5*[may fluoresce violet]	-2.7
Cc1cccc(OCc2nnc(SCC(=O)N3c4ccccc4CCc4ccccc43)o2)c1	115.1	u	26.3	50.9	946.5*[may fluoresce violet]	6.4
CCOc1ccc(/C=N/NC(=O)c2nnn(-c3nonc3N)c2-c2ccc(OCC)cc2)cc1	92.2	116.6	103.6	106.2	106.6	4.9
CC(O)CNc1nc2ccccc2n1CC(=O)NC12CC3CC(CC(C3)C1)C2 (centres undefined)	116.1	114.0	111.9	102.1	102.4	51.4*
CCOc1cccc(-c2c(C(=O)N/N=C/c3cccs3)nnn2-c2nonc2N)c1	96.6	88.1	98.5	93.6	96.6	-4.0
SMILES	LAP4 TOR yeast	CIT2-GFP yeast	AGP1 TOR yeast	RPL19A TOR yeast	MEP2-GFP yeast	GASC-1 inh
O=c1c2ccc([N+](=O)[O-])c3cccc(c32)c2nc3ccccc3n12	148.4	118.6	107.9	106.2	183.0*	26.2
COc1ccc(CNC(=O)CN(Cc2ccco2)C(=O)CCC(=O)Nc2ccccn2)cc1	94.4	92.0	88.6	91.4	95.2	-12.8
CCn1c(C)nc2cc(NC(=O)Nc3cccc(C(C)=O)c3)ccc21	108.8	99.9	95.9	107.5	105.0	-16.3
COc1cccc2c1C(=O)c1c(O)c3c(c(O)c1C2=O)C[C@@](O)(C(=O)CO)C[C@@H]3O[C@H]1C[C@H](N)[C@@H](O)[C@H](C)O1	94.9	94.6	95.2	106.2	104.7	-21.1
COc1cc(C(O)P(=O)(OCC(C)C)OCC(C)C)cc(OC)c1OC (centres undefined)	88.9	108.2	53.3	x	182.9*	2.9
Cc1cccc(NC(=O)Cc2ccc(-c3ccccc3)cc2)n1	100.0	81.0	96.3	101.1	96.2	18.3
CCn1c(SCC(=O)Nc2ccc(F)cc2)nnc1-c1cnccn1	84.5	u	18.7	38.2*[may fluoresce violet]	168.6	4.9
CC(=O)Nc1ccc(C(=O)OCC(=O)Nc2c(C)n(C)n(-c3ccccc3)c2=O)cc1	100.0	96.1	99.8	95.6	97.2	10.3
Cc1ccc(-n2c(=O)c(C#N)cc3c(=O)n4cccc(C)c4nc32)cc1	83.2	u	22.0	42.5*[may fluoresce violet]	150.1	12.6
CCOC(=O)c1c(C)[nH]c(C)c1C(=O)COC(=O)c1cc2ccccc2cc1OC	101.9	95.8	99.5	104.6	107.0	1.3
CCn1cnc2c1c(=O)n(CC(=O)OC(C)C(N)=O)c(=O)n2Cc1ccccc1 (centres undefined)	80.5	103.5	103.4	108.2	100.6	10.0
CC1CCN(C(=O)CNC(=O)c2cccc(OC(F)F)c2)CC1	86.2	104.3	93.4	96.2	96.1	13.4
COc1cc(CN2CCN(CC#Cc3ccccc3)CC2CCO)cc(OC)c1 (centres undefined)	102.0	101.5	99.2	101.9	103.0	-1.4
Cc1ccc(OCC(=O)Sc2ccc(C)cc2)cc1	102.2	102.7	96.5	100.9	95.7	-0.1
Cc1cccc(C(=O)N=c2c(C#N)cc3c(=O)n4cccc(C)c4nc3n2Cc2ccco2)c1	82.9	u	u	17.4*[may fluoresce violet]	293.8*[may fluoresce violet]	-2.3
CC1CCN(C(=O)c2ccccc2NC(=O)c2cccc(S(=O)(=O)N(C)C)c2)CC1	99.2	101.6	100.3	99.3	95.7	3.7
c1cc2c(cc1C1CCCCC1)c1c3n2CCCNC3CCC1 (centres undefined)	188.3*	71.6	69.7	73.9	129.8	30.5
